Source: PubChem BioAssay
Where “and” joins values, the source holds several entries; their conditions need not be identical. Equal values may be shown once. Calls of active or inactive are those of the source.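 How the source made its calls, unless noted: active means mean z-score across replicates of 1.96 or higher in either the MELAS or the Rieske mutant cell line; inactive means the rest.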

What was measured:
[1] = blockers of cellular phospholipid synthesis – cell-based, LOPAC library, screen 4, primary screen (AID 1347384; call rule not given here); conditions: animal cells, phospholipid biosynthesis inhibition screen; at 10 µM
[2] = MELAS cybrid and Rieske KO viability enhancers – cell-based, MELAS cybrids, Rieske KO mouse fibroblasts, CellTiter-Glo, primary screen (AID 1508586); conditions: low glucose;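 further: z relative to plate mean and SD of compound and empty wells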
[3] = target: NAD(+) hydrolase SARM1 (Homo sapiens) (UniProt Q6SZW1); test: blocking NAD cleavage by SARM1 SAM-TIR – cell lysate, NAD-Glo luminescence (AID 1508614;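 active means compound whose remaining NAD level is above about 45 nM, limit read from the data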); conditions: SAM-TIR HEK293T lysate NADase, at 1 µM, stronger effect = higher value
[4] = target: Mitogen-activated protein kinase 7 (Homo sapiens) (UniProt Q13164); test: Gal4-ERK5 driven luciferase induction – cell-based, HTS, primary screen (AID 1508626;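 active means luciferase signal above three times the same-plate solvent-only control wells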;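 further: luciferase driven by Gal4-ERK5 fusion binding five Gal4 sites before minimal TATA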); conditions: HeLa Gal4-ERK5 transactivation, 18 h, at 5 µM, stronger effect = higher value
[5] = galactose survival enhancers in mitochondrial complex I cybrids – cell-based, galactose medium, ATP luminescence, primary screen (AID 1645843;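 active means z-score of at least 1.8 in each of two replicates, scored against plate mean and spread of sample wells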;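 further: positive z means more ATP and so rescue of galactose-driven cybrid death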); conditions: complex I mutant cybrid cells, 72 h, stronger effect = higher value
[6] = MELAS cybrid survival, CellTiter-Glo 48 h, stronger effect = higher value
[7] = Rieske KO mouse fibroblast survival, CellTiter-Glo 72 h

Mitogen-activated protein kinase 7 (Homo sapiens), sequence (Q13164 whole entry, looked up, the tested form may be a part): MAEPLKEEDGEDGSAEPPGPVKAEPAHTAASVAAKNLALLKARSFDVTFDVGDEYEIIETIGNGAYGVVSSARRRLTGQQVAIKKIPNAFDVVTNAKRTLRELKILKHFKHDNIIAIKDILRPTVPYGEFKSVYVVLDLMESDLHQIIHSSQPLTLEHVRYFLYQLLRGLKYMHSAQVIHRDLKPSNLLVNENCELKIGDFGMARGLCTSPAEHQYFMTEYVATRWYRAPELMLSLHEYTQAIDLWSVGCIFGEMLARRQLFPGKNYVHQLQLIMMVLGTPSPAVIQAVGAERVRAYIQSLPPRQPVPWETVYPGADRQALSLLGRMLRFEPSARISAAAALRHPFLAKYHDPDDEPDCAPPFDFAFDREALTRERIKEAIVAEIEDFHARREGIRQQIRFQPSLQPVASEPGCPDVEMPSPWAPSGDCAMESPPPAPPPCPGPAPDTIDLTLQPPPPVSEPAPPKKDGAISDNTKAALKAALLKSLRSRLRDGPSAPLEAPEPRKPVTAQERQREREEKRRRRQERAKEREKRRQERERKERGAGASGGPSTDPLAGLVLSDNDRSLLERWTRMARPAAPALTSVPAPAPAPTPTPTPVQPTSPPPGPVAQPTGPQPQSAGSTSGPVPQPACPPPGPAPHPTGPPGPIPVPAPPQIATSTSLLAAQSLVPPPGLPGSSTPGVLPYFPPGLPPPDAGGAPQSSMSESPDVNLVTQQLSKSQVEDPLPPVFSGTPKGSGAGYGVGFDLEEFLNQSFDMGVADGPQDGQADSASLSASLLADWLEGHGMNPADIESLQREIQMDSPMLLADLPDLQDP
NAD(+) hydrolase SARM1 (Homo sapiens), sequence (Q6SZW1 whole entry, looked up, the tested form may be a part): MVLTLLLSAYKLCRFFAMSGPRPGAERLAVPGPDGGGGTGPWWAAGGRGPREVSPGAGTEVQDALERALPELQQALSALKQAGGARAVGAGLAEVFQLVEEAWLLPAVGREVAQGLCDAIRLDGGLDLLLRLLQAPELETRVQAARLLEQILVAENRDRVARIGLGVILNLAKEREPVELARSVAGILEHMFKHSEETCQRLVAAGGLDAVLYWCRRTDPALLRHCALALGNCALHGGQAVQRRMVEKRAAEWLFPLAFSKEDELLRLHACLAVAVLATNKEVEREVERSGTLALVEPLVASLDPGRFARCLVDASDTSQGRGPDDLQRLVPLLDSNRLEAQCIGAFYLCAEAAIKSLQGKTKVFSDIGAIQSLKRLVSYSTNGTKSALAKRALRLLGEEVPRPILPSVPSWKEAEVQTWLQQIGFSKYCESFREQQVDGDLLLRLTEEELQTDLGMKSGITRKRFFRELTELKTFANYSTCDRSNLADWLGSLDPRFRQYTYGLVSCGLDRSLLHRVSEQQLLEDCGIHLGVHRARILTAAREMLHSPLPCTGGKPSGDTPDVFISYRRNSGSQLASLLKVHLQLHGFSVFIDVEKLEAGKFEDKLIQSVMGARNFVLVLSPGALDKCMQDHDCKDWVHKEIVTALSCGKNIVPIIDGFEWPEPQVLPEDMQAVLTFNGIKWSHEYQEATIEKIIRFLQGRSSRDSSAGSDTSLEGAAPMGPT

Row | Compound | outcome [1] | z-score [2, 6] | z-score [2, 7] | remaining NAD [3] | luciferase signal [4] | z-score [5]
1 | C[N+](C)(C)CCOC(N)=O | inactive | -0.544 (inactive) and -0.486 (inactive) | -1.06 and 1.01 | 12 nM (inactive) | 72 AU (inactive) | 0.575 (inactive) and 0.535 (inactive)
2 | CCN(CC)CCOCCOC(=O)C1(c2ccccc2)CCCC1 | inactive | 0.546 (inactive) | 0.186 | 10 nM (inactive) | 36 AU (inactive) | -0.64 (inactive) and -0.655 (inactive)
3 | CCCCNc1ccc(C(=O)OCCN(C)C)cc1 | inactive | -0.338 (inactive) and -0.454 (inactive) | -0.0172 and -0.0428 | 10 nM (inactive) | 76 AU (inactive) | -0.23 (inactive)
4 | NC(N)=NC(=O)Cc1c(Cl)cccc1Cl | inactive | -0.203 (inactive) and -0.668 (inactive) | 0.336 and -1.29 | 10 nM (inactive) |  | -0.06 (inactive) and -0.17 (inactive) and -0.035 (inactive)
5 | CCO/C([O-])=N/c1c[n+](N2CCOCC2)no1 |  | 0.408 (inactive) and -0.37 (inactive) | 0.123 and -0.771 | 10 nM (inactive) | 56 AU (inactive) | 0.905 (inactive) and 0.425 (inactive)
6 | O=c1[nH]cnc2c1ncn2[C@@H]1O[C@H](CO)[C@@H](O)[C@H]1O |  |  |  | 10 nM (inactive) | 44 AU (inactive) | 
7 | Cc1ncc([N+](=O)[O-])n1CC(O)CCl (stereo unspecified) |  | -0.127 (inactive) and -0.079 (inactive) | -0.152 and -0.097 | 10 nM (inactive) | 36 AU (inactive) | 0.42 (inactive)
8 | Nc1ccc(O)c(C(=O)O)c1 |  | -0.293 (inactive) and -0.757 (inactive) and 0.532 (inactive) | 0.059 and -0.214 and -0.391 | 10 nM (inactive) | 48 AU (inactive) | 0.62 (inactive) and 0.46 (inactive)
9 | Cc1c(C(=O)O)c(O)cc2c1C(=O)c1c(O)c([C@@H]3O[C@H](CO)[C@@H](O)[C@H](O)[C@H]3O)c(O)c(O)c1C2=O |  |  |  |  | 52 AU (inactive) | 
10 | O=C(CCCN1CCN(c2ccccn2)CC1)c1ccc(F)cc1 |  | -0.275 (inactive) and -0.83 (inactive) and 0.232 (inactive) | -0.169 and 0.0955 and 0.456 | 10 nM (inactive) | 92 AU (inactive) | -0.625 (inactive)
11 | C[C@@H]1C[C@H]2[C@@H]3CCC4=CC(=O)C=C[C@]4(C)[C@@]3(F)[C@@H](O)C[C@]2(C)[C@H]1C(=O)CO |  |  |  | 10 nM (inactive) | 32 AU (inactive) | 
12 | CCCCCCOc1ccccc1C(N)=O |  |  |  | 10 nM (inactive) | 48 AU (inactive) | 
13 | CC(=O)OCC(=O)[C@H]1CC[C@H]2[C@@H]3CCC4=CC(=O)CC[C@]4(C)[C@H]3CC[C@]12C |  |  |  | 10 nM (inactive) | 60 AU (inactive) | 
14 | Cc1ccc(C(C)C)cc2c(C)ccc1-2 |  |  |  |  | 128 AU (inactive) | 
15 | COc1ccc(CN2CCN(C(c3ccc(F)cc3)c3ccc(F)cc3)CC2)c(OC)c1OC |  | -0.49 (inactive) and -0.685 and -0.348 (inactive) | -0.282 and 2.06 and 1.06 | 10 nM (inactive) |  | -1.88 (inactive) and -2.46 (inactive)
16 | CCc1oc2ccccc2c1C(=O)c1cc(Br)c(O)c(Br)c1 |  | -0.224 (inactive) and 0.135 (inactive) | -0.158 and -0.137 | 10 nM (inactive) | 52 AU (inactive) | -1.42 (inactive)
17 | CC(=O)Nc1cccc(O)c1 |  |  |  | 10 nM (inactive) | 64 AU (inactive) | 
18 | CN(C)C(=O)Nc1ccc(Cl)c(Cl)c1 |  |  |  |  | 260 AU (active) | 
19 | CC(=O)OCC(=O)[C@@]1(O)[C@H](OC(C)=O)C[C@H]2[C@@H]3CCC4=CC(=O)C=C[C@]4(C)[C@@]3(F)[C@@H](O)C[C@@]21C |  |  |  | 10 nM (inactive) | 96 AU (inactive) | 
20 | O=C1OCCN1/N=C/c1ccc([N+](=O)[O-])o1 |  |  |  | 10 nM (inactive) | 56 AU (inactive) | 
21 | C[C@@H]1C[C@H]2[C@@H]3CCC4=CC(=O)C=C[C@]4(C)[C@@]3(F)[C@@H](O)C[C@]2(C)[C@@]1(O)C(=O)COP(=O)(O)O |  |  |  | 10 nM (inactive) | 32 AU (inactive) | 
22 | COc1ccc(CCN2CCC(Nc3nc4ccccc4n3Cc3ccc(F)cc3)CC2)cc1 |  | -0.668 (inactive) and -0.11 (inactive) | -1.26 and 1.21 | 10 nM (inactive) | 84 AU (inactive) | -0.615 (inactive) and -2.45 (inactive)

Row | Compound | outcome [1] | z-score [2, 6] | z-score [2, 7] | remaining NAD [3] | luciferase signal [4] | z-score [5]
23 | Oc1cc(O)c2c(c1)O[C@H](c1ccc(O)c(O)c1)[C@H](O)C2 |  |  |  |  | 20 AU (inactive) | 
24 | c1ccc(CN(CC2=NCCN2)c2ccccc2)cc1 |  | 0.519 (inactive) and -0.255 (inactive) and -0.229 (inactive) | -0.208 and -0.144 and -0.113 | 10 nM (inactive) | 112 AU (inactive) | -0.39 (inactive) and 0.065 (inactive)
25 | O=C1O[C@H](CO)[C@@H](O)[C@H](O)[C@H]1O |  |  |  | 10 nM (inactive) | 16 AU (inactive) | 
26 | COC(=O)[C@@H](N)CS |  |  |  | 10 nM (inactive) | 52 AU (inactive) | 
27 | COc1ccc2cc1Oc1ccc(cc1)C[C@H]1c3c(cc4c(c3Oc3cc5c(cc3OC)CCN(C)[C@@H]5C2)OCO4)CCN1C |  |  |  | 10 nM (inactive) | 212 AU (inactive) | 
28 | O=c1[nH]cnc2nc[nH]c12 |  |  |  |  | 60 AU (inactive) | 
29 | C[C@]12CCC(=O)C=C1CC[C@@H]1[C@@H]2[C@@H](O)C[C@@]2(C)[C@H]1CC[C@]2(O)C(=O)COP(=O)(O)O |  |  |  | 10 nM (inactive) | 72 AU (inactive) | 
30 | OCCOCCN1CCN(C2=Nc3ccccc3Sc3ccccc32)CC1 |  | -0.365 (inactive) and 0.666 (inactive) and 0.0103 (inactive) | -0.209 and 0.244 and 1.08 | 10 nM (inactive) | 48 AU (inactive) | -0.095 (inactive) and 0.115 (inactive)
31 | O=C1C(=O)c2ccccc2C(O)=C1C1CCC(c2ccc(Cl)cc2)CC1 (stereo unspecified) |  | -0.28 (inactive) and 0.215 (inactive) and 0.186 (inactive) | -0.105 and 0.155 and 0.7 | 10 nM (inactive) | 56 AU (inactive) | -0.055 (inactive)
32 | CC(C)(C)CC(C)(C)c1ccc(O)c(Cc2ccc(Cl)cc2Cl)c1 |  |  |  | 10 nM (inactive) | 52 AU (inactive) | 
33 | CC(=O)NCCCCCC(=O)O |  |  |  | 10 nM (inactive) | 76 AU (inactive) | 
34 | CC(=O)Oc1c(C)c(C)c2c(c1C)CC[C@@](C)(CCC[C@H](C)CCC[C@H](C)CCCC(C)C)O2 |  |  |  | 10 nM (inactive) |  | 
35 | C[C@@H]1CC[C@@]2(OC1)O[C@H]1C[C@H]3[C@@H]4CC[C@H]5C[C@@H](O)CC[C@]5(C)[C@H]4CC(=O)[C@]3(C)[C@H]1[C@@H]2C |  |  |  |  | 52 AU (inactive) | 
36 | N[C@@H](CCC(=O)N[C@@H](CS)C(=O)NCC(=O)O)C(=O)O |  |  |  | 22 nM (inactive) | 68 AU (inactive) | 
37 | CCCCCCCCCCCCCCCCCCOCC(O)CO (stereo unspecified) |  |  |  |  | 152 AU (inactive) | 
38 | O=C(O)[C@@H](O)[C@H](O)[C@H](O)[C@@H](O)C(=O)O |  |  |  |  | 52 AU (inactive) | 
39 | Nc1c(Br)cc(Br)cc1CNC1CCC(O)CC1 (stereo unspecified) |  | -0.0247 (inactive) and 0.738 (inactive) and 0.116 (inactive) | -0.062 and -0.225 and -0.64 | 10 nM (inactive) | 84 AU (inactive) | -0.32 (inactive) and 0.295 (inactive)
40 | CC(=O)OCC(=O)NCCCOc1cccc(CN2CCCCC2)c1 |  | -0.52 (inactive) and 0.36 (inactive) and 0.133 (inactive) | -0.102 and 0.209 and -1.07 | 10 nM (inactive) |  | 0.45 (inactive) and 0.22 (inactive)
41 | COc1ccccc1OCC(O)CO (stereo unspecified) |  | -0.233 (inactive) and 0.795 (inactive) and 1.3e-05 (inactive) | -0.0145 and 0.521 and -0.435 | 10 nM (inactive) | 160 AU (inactive) | 0.37 (inactive)
42 | Clc1ccc2c(c1)CCc1cccnc1C2=C1CCNCC1 |  | -0.116 (inactive) and -0.424 (inactive) and -0.172 (inactive) | -0.231 and 0.543 and -0.35 | 10 nM (inactive) | 32 AU (inactive) and 40 AU (inactive) | -1.23 (inactive) and -1.54 (inactive)
43 | Oc1ccc(Cl)cc1Cc1cc(Cl)ccc1O |  |  |  | 10 nM (inactive) | 72 AU (inactive) | 
44 | CCc1nn(CCCN2CCN(c3cccc(Cl)c3)CC2)c(=O)n1CCOc1ccccc1 |  | -0.135 (inactive) and 0.202 (inactive) | -0.202 and -0.42 | 10 nM (inactive) |  | -1.88 (inactive) and -0.63 (inactive) and -2.48 (inactive)
